In the supplement of paper PMC10338343:
± gives the standard deviation.

The sequences below were run on EfPiwi piRISC loaded with L1MC piRNA (26 nt) (assay: pre-steady-state target cleavage rate (min^-1); auxiliary factor: 500 nM Ephydatia muelleri Gtsf1; guide: L1MC piRNA 5'p-UAACUAAAUACUAUGCAAGCUGUAGG; MIWI and MILI are mouse PIWI proteins and EfPiwi is from a freshwater sponge; tags in brackets are library labels; higher = faster piRNA-guided slicing of the target).
Summary of the method: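 A transcribed, DNA-blocked target RNA library (0.1 nM) and 1 nM active affinity-purified piRISC bearing one synthetic guide were incubated in HEPES–potassium acetate buffer at 33 °C for 0–8 or 0–960 min, either with or without 500 nM GTSF1 partner protein. Uncleaved targets were sequenced, normalised to depth and to weakly complementary targets, and pooled over three trials, with k3 capped at 0.0001 min^-1. The pre-steady-state cleavage rate was derived with a burst-and-steady-state fit.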

Row | Sequence | pre-steady-state target cleavage rate
1 | UCCUGGAUGGGCUUGCAUAGUAUUUAGUUA | 0.0238 ± 0.0063
2 | UCCUGCUUCAGCUUGCAUAGUAUUUACUUA | 0.00411 ± 0.0037
3 | UCCUGGAUGAUGCUUGCAUAGUAUUUAGUUA | 0.0738 ± 0.022
4 | UCCUGGUACAGCUUUGCAUAGUAUUUAGUUA | 0.00974 ± 0.0035
5 | UCCUCCUACAGCUUGGAUAGUAUUUUCAAA | 0.00297 ± 0.0022
6 | UCCUGGAUGUCGAACGAUAGUAUUAUAGUUA | < 0.0001
7 | UCCUGGAACAGCUUGCAUAGUAUUCAGUUA | 0.00333 ± 0.0018
8 | UCCUCCUACAGCAUGCAUAGUAUUAAGUUA | 0.00654 ± 0.0033
9 | UCCUGGAUGUCGAACGUAUGUAUUUAGAUUA | < 0.0001
10 | UCCUGGAACAGCUUGCAUAGUAUUUCGUUA | 0.0025 ± 0.0013
11 | UCCUCCUACAGCUUGCAAAGUAUUUAGUUA | 0.0392 ± 0.012
12 | UCCUGGAUGUGCUUGCAUAGUAUAAAGUUA | 0.00378 ± 0.0034
13 | UCCUCCUACAGCUUGCAUAGUAUUUAGUUA [g2:g26:cont:t1A] | 0.121 ± 0.034
14 | UCCUCCUACAGCUUGCAUAGUAUUAUCUAA | 0.00413 ± 0.0033
15 | UCCUGGAUGUCGUUGCAAACUAUUUAGUUA | < 0.0001
16 | UCCUGGAUGUCGAACGUAAGGAUUUAGUUA | < 0.0001
17 | UCCUGGAUGUGCUUCCAUAGUAUUUAGAAA | 0.00625 ± 0.0039
18 | UCCUGGAUGUCGUUCCAUAGUAAUUAGUUA | < 0.0001
19 | UCCUGGUACAGCUUGCAUAGAAUUUAGAAA | 0.00253 ± 0.0021
20 | UCCUGCUACAGGUUGCAAAGUAUUUAGUUA | 0.0385 ± 0.0096

Row | Sequence | pre-steady-state target cleavage rate
21 | UCCUGGAUGUCGAACCAUUGUAUUUAGUAA | < 0.0001
22 | UCCUCCUACAGCUUGCAUAGUAUUAAGAUA | 0.00411 ± 0.0022
23 | UCCUGGAUGUCGAACGUCAGUAUUUAGUUA | < 0.0001
24 | UCCUGGUACAGCUUGGAUAGUAUUUAGAAA | 0.00277 ± 0.0022
25 | UCCUGGAUGAGCUUGCAUAGUACUUUAGUUA | 0.00806 ± 0.003
26 | UCCUGGAUGAGCUUGCAAUAGUAUUUAGUUA | 0.00597 ± 0.003
27 | UCCUGGAUCAGCUUGCAUAGUAUUUAGUUU [g2:g22:cont:t1U] | 0.121 ± 0.025
28 | UCCUGCUACUGCUUGCAUAGUAUUUAGAUA | 0.00383 ± 0.0018
29 | UCCUGGAUCAGCUUGCAUAGUAUUUAGUCUA | 0.00289 ± 0.0027
30 | UCCUGGAUGAGCUUGCAUAGUAUUUAGUA | 0.00405 ± 0.0032
31 | UCCUGCUACAGCUUGCAUAGUUAUUAGUAA | 0.00306 ± 0.0017
32 | UCCUGGAACAGCUUGGAUAGUAUUUACAAA | 0.00254 ± 0.0019
33 | UCCUGCUACAGCUUCCAUAGUAUUUAGAAA | 0.00349 ± 0.0019
34 | UCCUGGAUGUCGAACGUUACUAUUUAGUUA | < 0.0001
35 | UCCUGGAUGUCGAACGUUAGUAUUUAGUCA | < 0.0001
36 | UCCUGCUGCAGCUUGCAUAGUAUUUAGUUA | 0.0729 ± 0.016
37 | UCCUGGAUGAGCUUGCAUAGUAAUUACAAA | 0.00446 ± 0.0034
38 | UCCUGGAACACGAUGCAUAGUAUUUAGUUA | 0.00377 ± 0.0016
39 | UCCUGGAACAGGAUGCAUAGUAUUUAGUUA | 0.00753 ± 0.0018
40 | UCCUGCUACAGCUUGCAUAGUAUUUAGCUA | 0.00339 ± 0.0014
